IL1B secr inh = qHTS for Inhibitors of Inflammasome Signaling: IL-1-beta AlphaLISA Primary Screen | THP-1 LPS/ATP IL-1B secretion, AlphaLISA, 16 h; active compounds read low | activity change, % at 57.5 µM | hit rate 4.7% among 360,000; in the data active = activity change below about -50%; inconclusive = mostly about -30% to -49%
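THP-1 cells pretreated 1 hr with compounds (up to 57.5 uM final), then stimulated with LPS (250 ng/mL final) plus ATP (1.25 mM final); secreted IL-1B measured by AlphaLISA after 16 hr, decreased signal indicating inhibition.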
TDP1 cell CPT = qHTS for Inhibitors of human tyrosyl-DNA phosphodiesterase 1 (TDP1): qHTS in cells in presence of CPT; AID 686979, 2013; hit rate 12% among 420,000; Potency, µM (top dose mostly 46.2 µM), for the others: top-dose activity change, negative = growth inhibition, most hits filed as inhibitors; chicken DT40 Tdp1-/-;hTDP1 cells + 20 nM CPT, ATP luminescence, 48 h; note: potency is the fitted concentration of half-maximal effect; nearly all actives have a fitted effect of over 55% in size
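Cell growth measured by CellTiter-Glo luminescence after a minimum 48 h, 37 C compound exposure with 20 nM CPT in Tdp1-knockout DT40 cells stably expressing hTDP1, seeded 400/well; qHTS titration format.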
HT1080 IDH1KD tx = qHTS for induction of synthetic lethality in tumor cells producing 2HG: qHTS for the HT-1080-IDH1KD cell line; HT-1080 IDH1 knockdown viability, ATP luminescence, 48 h; Potency, µM (series often up to 46.1 µM), without a hit: at the top dose activity, negative = toxicity, actives largely listed as cytotoxic; hit rate 2% among 360,000;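 note: potency is the fitted concentration of half-maximal effect; 0% = DMSO wells and -100% = cell-free medium wells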
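% activity derives from luminescence (CellTiter-Glo), normalised to DMSO and no-cell wells. HT-1080-IDH1KD cells, 750/well, had 48 h compound exposure at 37 °C.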
TDP1 cell noCPT = qHTS for Inhibitors of human tyrosyl-DNA phosphodiesterase 1 (TDP1): qHTS in cells in absence of CPT | DT40 Tdp1-/- hTDP1 cells, no CPT, ATP luminescence, 48 h | Potency, µM (doses to about 46.2 µM), for inactives: at the top dose activity change, negative = growth inhibition, actives largely listed as inhibitors | hit rate 15% among 420,000 | AID 686978, 2013; note: potency is the fitted concentration of half-maximal effect; nearly all actives have a fitted effect of over 55% in size
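Readout: luminescence from CellTiter-Glo after 30 min in the dark at RT. Cells: DT40 Tdp1-/- with stable hTDP1, 400/well. Exposure: compounds alone, ≥48 hr, 37 °C.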
12-LOX inh = Primary qHTS assay for inhibitors of human arachidonate 12S-lipoxygenase (ALOX12): Round 2. Polyunsaturated fatty acid lipoxygenase ALOX12 (Homo sapiens), P18054. Potency, µM (titrated, usually from 108 µM), for the others: top-dose activity change, negative = inhibition, usual class: inhibitors. hit rate 1.1% among 580,000. purified 12hLO, xylenol orange hydroperoxide absorbance; note: potency is the fitted concentration of half-maximal effect
Target sequence (P18054 whole entry, looked up): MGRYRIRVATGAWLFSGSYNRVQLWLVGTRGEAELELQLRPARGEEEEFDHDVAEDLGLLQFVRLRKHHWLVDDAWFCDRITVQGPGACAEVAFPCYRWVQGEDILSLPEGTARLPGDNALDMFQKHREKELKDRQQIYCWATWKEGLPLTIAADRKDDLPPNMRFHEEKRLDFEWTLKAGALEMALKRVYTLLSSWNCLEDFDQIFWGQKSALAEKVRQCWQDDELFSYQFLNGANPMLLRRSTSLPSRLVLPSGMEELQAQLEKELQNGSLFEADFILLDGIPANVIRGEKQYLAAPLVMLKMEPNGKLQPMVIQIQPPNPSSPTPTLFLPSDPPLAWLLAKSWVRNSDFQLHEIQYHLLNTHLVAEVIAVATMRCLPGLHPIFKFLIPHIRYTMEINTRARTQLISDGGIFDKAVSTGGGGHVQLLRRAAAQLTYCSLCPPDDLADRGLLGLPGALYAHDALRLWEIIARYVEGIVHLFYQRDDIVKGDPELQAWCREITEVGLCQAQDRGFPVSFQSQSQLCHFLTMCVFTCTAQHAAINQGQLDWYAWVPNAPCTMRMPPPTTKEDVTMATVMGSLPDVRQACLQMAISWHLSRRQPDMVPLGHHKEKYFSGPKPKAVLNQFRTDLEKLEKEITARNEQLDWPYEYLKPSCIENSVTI
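Purified human 12hLO at 150 nM in 25 mM Hepes, 0.01% Triton X-100, pH 7.0, preincubated 15 min at room temperature with compound. Reaction started with 40 uM arachidonic acid, 30 min at room temperature. Hydroperoxide measured by Fe-xylenol orange, 573/405 nm absorbance ratio.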
HT1080-NT tox = qHTS for induction of synthetic lethality in tumor cells producing 2HG: qHTS for the HT-1080-NT fibrosarcoma cell line; Potency, µM (series often up to 46.1 µM), inactives show top-dose activity, negative = less viability, hits mostly cytotoxic; hit rate 1.6% among 360,000; HT-1080-NT fibrosarcoma viability, CellTiter-Glo ATP luminescence, 48 h;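 note: NT is the 2HG producing partner of a matched IDH1 knockdown line; potency is the fitted concentration of half-maximal effect; 0% = DMSO-treated cells and -100% = media-only wells without cells; nearly all actives have a fitted effect of over 55% in size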
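Luminescent CellTiter-Glo readout after 48 hours of compound exposure at 37 degrees C defined viability of HT-1080-NT cells. Activity was normalized to DMSO wells and cell-free media wells; concentration-response curves were fitted and assigned curve classes.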
* marks the source's active call; other numbers are inactive results; ? = inconclusive; / = not tested or not shown; ! = not active in a repeat; [ ] = another dose, or the depositor's remark. Only a selection was taken, and hits are over-represented in it overall. Unless noted, calls come from the whole dose curve; as a rule, active = well fitted curve in the direction sought with a large enough effect; inconclusive = small, poorly fitted or top-dose-only effect, or another doubt; inactive = no such curve, though single readings can be large; an effect the other way counts as inactive or inconclusive. Unless noted, % is set by controls: 0 for no effect and ±100 for the full control effect.

SMILES	IL1B secr inh	TDP1 cell CPT	HT1080 IDH1KD tx	TDP1 cell noCPT	12-LOX inh	HT1080-NT tox
Nc1nc(CN2CCN(C(=O)COc3cccc(F)c3)CC2)nc2ccccc12	/	/	/	/	0%	/
O=C(Nc1ccc2c(c1)OCCO2)c1cccn(Cc2ccccc2)c1=O	/	?	/	?	-2%	/
C=C(C)[C@@H]1CC[C@]2(C(=O)O)CC[C@]3(C)C(CCC4[C@@]5(C)CC[C@H](O)C(C)(C)C5CC[C@]43C)C12 (some centres not stated)	41	6.5µM*	?	7.3µM*	9%	?
C=CCc1cccc(C=Nc2c[nH]c(=O)[nH]c2=O)c1O	12	18µM*	9%	-6%	5%	8%
CSCC(=O)N1C[C@@H]2C[C@H](C1)c1c(-c3ccc(NC(C)=O)cc3)ccc(=O)n1C2	/	/	/	/	-7%[176 µM]	/
CC(=O)O/C(=C1\CC2C3CC=C4CC(OC(C)=O)CCC4(C)C3CCC2(C)C1=O)C(F)(F)F (configuration not stated)	33	4.6µM*	-6%	3.7µM*	-11%	1%
CN1[C@@H]2CC[C@H]1CC(OC1c3ccccc3CCc3ccccc31)C2 (some centres not stated)	?	8.2µM*	26µM*	2.6µM*	-11%	16µM*
Cc1ccccc1C(=O)Nc1ccc2nc(SCC(=O)N(C)c3ccccc3)sc2c1	/	?	/	15µM*	-2%	/
COC1=C(C)C(=O)c2c(c(COC(N)=O)c3n2C[C@@H]2[C@@H]3N2C)C1=O (some centres not stated)	/	0.1µM*	/	0.025µM*	/	/
NC1(c2ccccc2)CCCCC1	/	-21%[92.5 µM]	/	?	/	/
O=[N+]([O-])c1ccc(S(=O)(=O)N2CCn3cccc3C2c2ccccc2F)cc1 (configuration not stated)	/	?	/	16µM*	?	/
CCC(C)NC(=O)c1c(N)n(CCCOC)c2nc3ccccc3nc12 (configuration not stated)	?	-6%	-4%	?	-4%	-4%
O=P(Oc1ccccc1)(Oc1ccccc1)c1ccccc1	-14	?	7%	16µM*	118%	-2%
CC1CN1P(=O)(Oc1ccc2ccccc2c1)N1CC1C (configuration not stated)	6	?	8%	?	-8%	8%
CC(C)c1ccc2oc(-c3ccc(NC(=O)c4cc5ccccc5o4)cc3)nc2c1	/	-18%	/	?	?	/
O=C(Nc1ccccc1)N(Cc1ccc2c(c1)OCO2)C1CCN(Cc2ccccc2)CC1	/	?	/	15µM*	?	/
Fc1ccc(C(OCCN2CCN(C/C=C/c3ccccc3)CC2)c2ccc(F)cc2)cc1	/	5.2µM*	/	3.3µM*	?	/
COc1ccccc1N1CCN(S(=O)(=O)c2ccc3c(c2)oc(=O)n3C)CC1	-12	-3%	2%	?	0%	3%
C[C@]12C=CC(=O)C=C1CC[C@@H]1[C@@H]2CC[C@@]2(C)[C@H]1CC[C@]2(C)O	/	?	/	19µM*	4%	/
COc1ccc(C(=O)NC[C@H]2C[C@@H]3CCN2C[C@@H]3c2cc(-c3ccccc3Br)nc(C)n2)cc1	/	/	/	/	5%	/
Cc1sc2c(c1C)C(c1ccc(F)cc1)=NCC(=O)N2CC(=O)Nc1ccccc1	/	/	/	/	-6%	/
CCCCCCn1c(O)c(C=NC2CCN(Cc3ccccc3)CC2)c(=O)[nH]c1=O	-28	21µM*	-4%	10µM*	0%	-5%
CCN(CC)CCCN=Cc1c(O)n(CCc2ccc(F)cc2)c(=O)[nH]c1=O	-14	-4%	5%	-23%	21%	4%
CC(=O)OC1CC2(O)C3CCC4CC(O)CCC4(C)C3CCC2(C)C1C1=CC(=O)OC1 (configuration not stated)	-80*	?	0.52µM*	8.2µM*	14%	1.3µM*
C#C[C@@H]1CC2C3CCC4=CC(=O)CCC4C3CCC2(CC)C1O (some centres not stated)	/	/	/	/	1%	/
SMILES	IL1B secr inh	TDP1 cell CPT	HT1080 IDH1KD tx	TDP1 cell noCPT	12-LOX inh	HT1080-NT tox
COCCCn1c(N)c(C(=O)Nc2ccccc2)c2nc3ccccc3nc21	-76*	29µM*	?	?	0%	?
C#CCC(Cc1cnc2nc(N)nc(N)c2n1)c1ccc(C(=O)N[C@@H](CCC(=O)O)C(=O)O)cc1 (some centres not stated)	/	0.034µM*	/	0.024µM*	2%[57.4 µM]	/
C#C[C@H]1CN2CC[C@H]1C[C@@H]2CNC(=O)COc1ccccc1	/	/	/	/	28%[176 µM]	/
C=C[C@H]1CN2CC[C@H]1C[C@@H]2CNC(=O)c1cccnc1SC	/	/	/	/	20%[176 µM]	/
CN(C)C(=O)Oc1ccc2c(=O)c(-c3ccc(Br)cc3)coc2c1	/	/	/	/	6%	/
CCCCCCCCCC(CC)c1ccc(S(=O)(=O)O)cc1 (configuration not stated)	/	?	/	?	23µM*	/
O=C(NCc1ccc2c(c1)OCO2)[C@H]1CN2CCC1C[C@@H]2Cn1cc(C2(O)CCCCC2)nn1 (some centres not stated)	/	/	/	/	38%	/
CCOc1ccc(CN(CCc2ccc3c(c2)OCO3)Cc2cccc(Br)c2)cc1	/	2.1µM*	/	?	?	/
COc1ccc2c(c1)c(=O)c(C(=O)c1ccc(Cl)cc1)cn2CC(=O)Nc1ccc2c(c1)OCCO2	/	18µM*	/	21µM*	-21%	/
CCCNC(=O)N1[C@H]2CC[C@@H]1C(C(=O)OC)=C(c1ccc(-c3ccccc3)c(F)c1)C2	?	9.2µM*	-6%	7.3µM*	3%	-13%
CCN1CCN(C(=O)COc2ccc3c(=O)c(-c4ccccc4)coc3c2)CC1	/	/	/	/	2%	/
CC(C)(O)/C=C/C(=O)[C@](C)(O)C1[C@H](O)C[C@@]2(C)C3CC=C4C(C[C@H](O)[C@@H](O)C4(C)C)[C@]3(C)C(=O)C[C@]12C (some centres not stated)	-87*	0.29µM*	1.3µM*	0.33µM*	/	1.3µM*
CN1CCN(c2nc3ccccn3c(=O)c2C=C2C(=O)N(C)C(=O)N(C)C2=O)CC1	27	1%	8%	-3%	/	7%
COc1ccc(CNC(=O)C(Cl)(Cl)Cl)cc1	/	/	/	/	-23%	/
CC/C(=C\C=C\[C@@H]1C=C[C@@H]2CCC[C@H]2[C@@H]1C(=O)c1ccc[nH]1)[C@@H]1O[C@@H]([C@@H](C)C(=O)O)CC[C@@H]1C	0	7.3µM*	8.2µM*	5.8µM*	/	10µM*
